In the supplement of paper PMC10849652:
Of roughly 7,900 targets only a part is listed; those with a hit were picked by preference. About 0.6% of all pairs of compound and target were hits. Unmarked numbers belong to inactive results.

Experiments:
Assay in all cases: log2 fold change, soluble protein after heating vs DMSO (PISA); higher = thermal stabilisation; K562 cells, 10 uM, 30 min; active = over 0.2 and 3.5 SD of the protein, either way, in both replicates (recomputed)
[1] = compound: CC1=C(C=C(C=C1)NC(=O)C2=CC(=CC=C2)C(C)(C)C#N)NC3=CC4=C(C=C3)N=CN(C4=O)C
Method in brief: (§1)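 K562 cells at 2×10^6 cells/mL were treated with 10 μM compound for 30 min. Aliquots were heated for 3 min across 48°C-58°C, pooled, and extracted in PBS with 0.5% NP-40 at 4°C; soluble protein was the supernatant after 21,000xg for 90 min. Soluble protein was quantified by TMTpro 16plex LC-MS/MS with channel sums equalised, and reported as log2 fold change in thermal stability against DMSO controls, with values from duplicates.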

[2] = compound: CC1=C(C=C(C=C1)NC(=O)C2=CC(=CC=C2)N(C)C)NC(=O)C3=CC=C(C=C3)O
Method in brief: as §1

[3] = compound: CC1=CC=C(C=C1)SC2=C3C=C(SC3=CN=C2)C(=O)N
Method in brief: as §1

[4] = compound: CC1=NC(=CC=C1)C2=C(N=C(N2)C(C)(C)C)C3=CC4=NC=CN=C4C=C3
Method in brief: as §1

[5] = compound: CCCCN(Cc1ccc(C(=O)NO)cc1)C(=O)Nc1ccccc1 [Nexturastat A]
Method in brief: as §1

[6] = compound: CCCS(=O)(=O)Nc1ccc(F)c(C(=O)c2c[nH]c3ncc(-c4ccc(Cl)cc4)cc23)c1F [vemurafenib]
Method in brief: as §1

[7] = compound: CCCS(=O)(=O)Nc1ccc(F)c(C(=O)c2c[nH]c3ncc(Cl)cc23)c1F
Method in brief: as §1

[8] = compound: CCCc1cc(C)[nH]c(=O)c1CNC(=O)c1cc(-c2ccnc(N3CCN(C)CC3)c2)cc2c1cnn2C(C)C
Method in brief: as §1

[9] = compound: CCN(CCCOc1ccc2c(Nc3cc(CC(=O)Nc4cccc(F)c4)[nH]n3)ncnc2c1)CCOP(=O)(O)O [barasertib]
Method in brief: as §1

[10] = compound: CCN(CC)Cc1ccc2cc(COC(=O)Nc3ccc(C(=O)NO)cc3)ccc2c1 [givinostat]
Method in brief: as §1

UniProt P49840, sequence (P49840 whole entry, looked up): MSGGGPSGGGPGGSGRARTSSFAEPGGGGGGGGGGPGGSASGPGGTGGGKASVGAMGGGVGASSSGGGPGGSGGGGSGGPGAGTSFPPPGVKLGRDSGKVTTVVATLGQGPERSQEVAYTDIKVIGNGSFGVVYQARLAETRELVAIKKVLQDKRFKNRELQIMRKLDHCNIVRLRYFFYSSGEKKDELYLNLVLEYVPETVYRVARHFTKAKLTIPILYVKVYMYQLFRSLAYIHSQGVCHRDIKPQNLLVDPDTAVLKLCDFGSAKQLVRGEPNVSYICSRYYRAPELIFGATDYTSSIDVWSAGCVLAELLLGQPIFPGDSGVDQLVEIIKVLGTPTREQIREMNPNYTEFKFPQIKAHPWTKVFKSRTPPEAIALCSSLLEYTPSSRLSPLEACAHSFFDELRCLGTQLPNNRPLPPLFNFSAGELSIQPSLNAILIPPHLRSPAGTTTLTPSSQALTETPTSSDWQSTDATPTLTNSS
UniProt Q9Y248, sequence (Q9Y248 whole entry, looked up): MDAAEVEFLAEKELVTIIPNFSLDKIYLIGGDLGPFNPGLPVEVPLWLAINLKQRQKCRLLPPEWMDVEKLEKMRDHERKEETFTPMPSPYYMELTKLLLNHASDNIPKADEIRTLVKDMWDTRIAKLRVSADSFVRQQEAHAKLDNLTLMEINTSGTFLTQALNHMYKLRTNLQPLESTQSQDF
UniProt P21695, sequence (P21695 whole entry, looked up): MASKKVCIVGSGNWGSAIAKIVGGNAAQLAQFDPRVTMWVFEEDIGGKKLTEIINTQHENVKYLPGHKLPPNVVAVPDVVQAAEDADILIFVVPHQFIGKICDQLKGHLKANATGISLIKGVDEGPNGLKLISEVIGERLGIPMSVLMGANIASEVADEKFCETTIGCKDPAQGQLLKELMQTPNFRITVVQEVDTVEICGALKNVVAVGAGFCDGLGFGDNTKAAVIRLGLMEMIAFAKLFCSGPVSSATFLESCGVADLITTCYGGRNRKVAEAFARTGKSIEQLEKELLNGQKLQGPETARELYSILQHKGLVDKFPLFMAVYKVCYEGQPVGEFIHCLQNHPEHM
UniProt Q13547, sequence (Q13547 whole entry, looked up): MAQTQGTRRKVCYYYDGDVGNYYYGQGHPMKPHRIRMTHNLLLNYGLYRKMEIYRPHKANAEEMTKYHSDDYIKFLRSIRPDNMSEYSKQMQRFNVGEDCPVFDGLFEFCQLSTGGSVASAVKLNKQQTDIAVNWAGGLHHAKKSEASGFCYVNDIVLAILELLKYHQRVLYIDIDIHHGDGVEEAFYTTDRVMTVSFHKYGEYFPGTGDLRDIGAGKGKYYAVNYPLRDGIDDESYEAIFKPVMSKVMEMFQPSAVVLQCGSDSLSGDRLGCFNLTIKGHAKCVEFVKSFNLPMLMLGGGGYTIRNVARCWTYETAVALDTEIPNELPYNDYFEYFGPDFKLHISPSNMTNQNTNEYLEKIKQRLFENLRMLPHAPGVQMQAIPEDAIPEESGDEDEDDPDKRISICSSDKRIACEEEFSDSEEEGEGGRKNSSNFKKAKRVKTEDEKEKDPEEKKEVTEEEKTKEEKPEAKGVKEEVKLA
UniProt Q6Y7W6, sequence (Q6Y7W6 whole entry, looked up): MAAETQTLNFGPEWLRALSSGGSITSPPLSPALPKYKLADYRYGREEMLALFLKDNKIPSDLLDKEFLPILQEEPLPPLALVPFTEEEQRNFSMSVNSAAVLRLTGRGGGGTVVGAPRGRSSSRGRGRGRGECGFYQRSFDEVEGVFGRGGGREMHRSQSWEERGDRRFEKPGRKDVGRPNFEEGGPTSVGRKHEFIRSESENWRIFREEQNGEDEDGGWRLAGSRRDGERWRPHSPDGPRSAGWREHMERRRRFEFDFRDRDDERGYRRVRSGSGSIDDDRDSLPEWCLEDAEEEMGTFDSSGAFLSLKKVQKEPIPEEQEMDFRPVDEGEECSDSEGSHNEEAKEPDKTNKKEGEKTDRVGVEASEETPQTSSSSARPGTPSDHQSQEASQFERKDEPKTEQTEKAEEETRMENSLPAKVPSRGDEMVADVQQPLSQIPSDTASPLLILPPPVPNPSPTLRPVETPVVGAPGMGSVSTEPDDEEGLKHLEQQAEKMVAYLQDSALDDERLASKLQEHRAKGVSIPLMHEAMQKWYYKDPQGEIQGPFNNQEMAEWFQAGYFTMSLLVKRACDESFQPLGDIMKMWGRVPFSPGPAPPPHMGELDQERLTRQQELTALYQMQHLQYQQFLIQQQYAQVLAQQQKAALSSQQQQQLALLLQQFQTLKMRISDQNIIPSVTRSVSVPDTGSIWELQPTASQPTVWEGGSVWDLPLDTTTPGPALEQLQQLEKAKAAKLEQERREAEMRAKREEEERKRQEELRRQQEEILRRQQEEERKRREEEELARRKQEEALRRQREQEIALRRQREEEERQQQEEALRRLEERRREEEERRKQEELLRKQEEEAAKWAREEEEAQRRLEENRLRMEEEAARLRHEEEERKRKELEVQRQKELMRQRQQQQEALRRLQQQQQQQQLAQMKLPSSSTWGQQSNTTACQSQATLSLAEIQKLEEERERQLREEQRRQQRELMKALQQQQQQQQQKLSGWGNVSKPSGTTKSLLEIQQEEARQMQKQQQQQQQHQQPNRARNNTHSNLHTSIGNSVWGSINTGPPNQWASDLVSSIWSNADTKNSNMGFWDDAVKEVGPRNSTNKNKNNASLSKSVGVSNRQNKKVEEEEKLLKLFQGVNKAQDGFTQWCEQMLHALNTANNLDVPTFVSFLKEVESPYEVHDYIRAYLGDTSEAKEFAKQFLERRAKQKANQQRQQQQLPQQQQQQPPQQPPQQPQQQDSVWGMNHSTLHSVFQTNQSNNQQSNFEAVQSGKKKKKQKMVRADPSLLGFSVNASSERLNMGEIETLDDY
UniProt Q9UKN8, sequence (Q9UKN8 whole entry, looked up): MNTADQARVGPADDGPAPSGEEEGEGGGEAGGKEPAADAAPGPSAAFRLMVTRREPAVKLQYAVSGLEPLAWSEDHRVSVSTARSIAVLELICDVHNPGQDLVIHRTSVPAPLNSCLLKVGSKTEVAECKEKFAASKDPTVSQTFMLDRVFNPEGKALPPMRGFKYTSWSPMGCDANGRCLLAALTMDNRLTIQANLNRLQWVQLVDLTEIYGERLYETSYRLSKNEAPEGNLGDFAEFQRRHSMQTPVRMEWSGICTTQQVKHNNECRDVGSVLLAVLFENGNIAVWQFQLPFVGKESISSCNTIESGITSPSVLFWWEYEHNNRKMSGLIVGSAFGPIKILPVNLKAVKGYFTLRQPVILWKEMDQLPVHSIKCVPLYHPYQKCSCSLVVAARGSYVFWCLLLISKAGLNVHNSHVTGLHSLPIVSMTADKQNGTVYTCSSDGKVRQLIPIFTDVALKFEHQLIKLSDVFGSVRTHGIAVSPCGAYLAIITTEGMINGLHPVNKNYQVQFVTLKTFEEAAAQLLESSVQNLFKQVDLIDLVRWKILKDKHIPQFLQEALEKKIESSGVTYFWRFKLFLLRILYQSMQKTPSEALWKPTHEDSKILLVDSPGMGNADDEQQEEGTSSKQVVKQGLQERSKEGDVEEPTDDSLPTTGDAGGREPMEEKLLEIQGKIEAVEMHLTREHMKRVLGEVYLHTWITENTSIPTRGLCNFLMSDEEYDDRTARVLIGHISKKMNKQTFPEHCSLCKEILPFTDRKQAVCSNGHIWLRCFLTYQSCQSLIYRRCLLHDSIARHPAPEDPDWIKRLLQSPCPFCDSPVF
UniProt Q8IVV7, sequence (Q8IVV7 whole entry, looked up): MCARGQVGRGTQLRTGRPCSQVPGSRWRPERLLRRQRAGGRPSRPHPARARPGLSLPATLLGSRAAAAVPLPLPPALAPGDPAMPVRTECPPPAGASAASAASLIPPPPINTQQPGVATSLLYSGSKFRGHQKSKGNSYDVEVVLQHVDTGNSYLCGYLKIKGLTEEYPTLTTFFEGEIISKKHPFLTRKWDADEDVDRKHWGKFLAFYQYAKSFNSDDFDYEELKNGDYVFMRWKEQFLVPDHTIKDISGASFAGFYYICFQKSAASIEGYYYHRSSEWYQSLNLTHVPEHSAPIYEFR
UniProt Q92769, sequence (Q92769 whole entry, looked up): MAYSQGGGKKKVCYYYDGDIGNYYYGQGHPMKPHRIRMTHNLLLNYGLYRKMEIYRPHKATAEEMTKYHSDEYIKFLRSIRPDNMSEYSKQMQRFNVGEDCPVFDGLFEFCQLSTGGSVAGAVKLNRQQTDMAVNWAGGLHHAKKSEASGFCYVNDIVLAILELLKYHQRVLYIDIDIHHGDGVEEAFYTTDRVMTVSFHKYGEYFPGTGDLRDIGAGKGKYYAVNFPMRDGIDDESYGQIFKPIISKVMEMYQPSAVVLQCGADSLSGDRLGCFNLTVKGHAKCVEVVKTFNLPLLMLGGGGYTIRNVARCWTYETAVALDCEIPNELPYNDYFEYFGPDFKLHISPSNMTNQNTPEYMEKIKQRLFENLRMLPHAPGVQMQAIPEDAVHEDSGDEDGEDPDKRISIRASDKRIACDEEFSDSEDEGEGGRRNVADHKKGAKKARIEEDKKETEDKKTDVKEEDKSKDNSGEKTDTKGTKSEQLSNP
UniProt Q92664, sequence (Q92664 whole entry, looked up): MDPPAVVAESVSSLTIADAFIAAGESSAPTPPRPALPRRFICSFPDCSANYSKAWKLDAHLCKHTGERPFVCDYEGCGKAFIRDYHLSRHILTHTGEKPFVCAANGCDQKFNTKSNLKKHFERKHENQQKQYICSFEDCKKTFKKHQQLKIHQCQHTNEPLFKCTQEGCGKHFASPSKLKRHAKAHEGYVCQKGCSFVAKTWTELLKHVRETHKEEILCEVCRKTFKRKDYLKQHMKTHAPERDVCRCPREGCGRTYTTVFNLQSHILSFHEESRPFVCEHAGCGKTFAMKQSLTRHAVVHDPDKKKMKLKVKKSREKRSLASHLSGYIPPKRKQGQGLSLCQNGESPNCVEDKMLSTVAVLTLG
UniProt P02008, sequence (P02008 whole entry, looked up): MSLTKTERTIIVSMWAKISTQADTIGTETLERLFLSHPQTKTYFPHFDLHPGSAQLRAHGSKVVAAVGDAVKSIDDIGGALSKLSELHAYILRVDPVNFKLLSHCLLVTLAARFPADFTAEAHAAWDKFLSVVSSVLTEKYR

Row | Target | log2 fold change [1] | log2 fold change [2] | log2 fold change [3] | log2 fold change [4] | log2 fold change [5] | log2 fold change [6] | log2 fold change [7] | log2 fold change [8] | log2 fold change [9] | log2 fold change [10]
1 | HDAC7 isoform 5 (UniProt Q8WUI4) | -0.01 | 0.028 | -0.043 | -0.002 | 0.108 | 0 | -0.009 | -0.014 | 0 | 
2 | GTF3C4 (UniProt Q9UKN8) | -0.025 | -0.027 | 0.038 | 0.008 | -0.052 | 0.032 | 0.045 | 0.033 | 0.003 | -0.007
3 | IDI1 isoform 2 (UniProt Q13907) | -0.017 | -0.007 | -0.015 | 0.003 | -0.082 | 0.005 | -0.029 | -0.185 | 0.024 | -0.219
4 | HTATIP2 isoform 3 (UniProt Q9BUP3) | 0.065 | -0.093 | 0.011 | -0.007 | -0.14 | 0.057 | 0.039 | 0.059 | 0.041 | 0.012
5 | GIGYF2 (UniProt Q6Y7W6) | -0.075 | 0.058 | 0.01 | 0.044 | 0.05 | 0.043 | 0.048 | 0.049 | 0.093 | 0.092
6 | HLTF (UniProt Q14527) | 0.04 | -0.014 | -0.056 | 0.038 | 0.019 | 0.047 | 0.048 | 0.109 | 0.007 | 0.018
7 | HDAC2 (UniProt Q92769) | -0.051 | -0.001 | 0.015 | -0.006 | 0.856 (active) | -0.005 | 0.019 | -0.018 | -0.039 | 
8 | HDAC1 (UniProt Q13547) | -0.11 | -0.039 | 0.051 | 0.034 | 1.45 (active) | 0.051 | 0.14 | -0.118 | 0.024 | 
9 | IFI30 (UniProt P13284) | -0.043 | 0.043 | 0.018 | -0.046 | 0.056 | 0.056 | 0.183 | 0.034 | 0.028 | 0.018
10 | HNRNPK isoform 2 (UniProt P61978) | 0.034 | 0.004 | -0.003 | 0.075 | 0.022 | 0.048 | 0.048 | -0.031 | 0.024 | 0.063
11 | GUSB (UniProt P08236) | -0.013 | -0.014 | -0.027 | -0.073 | 0.277 | 0.06 | 0.03 | -0.038 | -0.048 | -0.501 (active)
12 | HBZ (UniProt P02008) | 0.01 | -0.074 | 0.025 | 0.042 | -0.013 | -0.028 | -0.006 | -0.008 | 0.044 | -0.052
13 | IGF2BP2 (UniProt Q9Y6M1) | 0.009 | -0.001 | -0.008 | -0.094 | 0.383 | 0.065 | 0 | -0.011 | -0.041 | 0.153
14 | HAX1 (UniProt O00165) | -0.018 | -0.101 | 0.03 | -0.058 | 0.066 | -0.012 | 0.082 | 0.045 | 0.046 | 0.009
15 | GPX4 (UniProt P36969) | -0.005 | -0.068 | 0.095 | 0.06 | -0.151 | -0.019 | 0.005 | -0.027 | -0.012 | -0.451 (active)
16 | FKBP4 (UniProt Q02790) | 0.032 | -0.037 | 0.015 | 0.045 | -0.027 | 0.032 | 0.06 | -0.009 | 0.013 | 0.012

Row | Target | log2 fold change [1] | log2 fold change [2] | log2 fold change [3] | log2 fold change [4] | log2 fold change [5] | log2 fold change [6] | log2 fold change [7] | log2 fold change [8] | log2 fold change [9] | log2 fold change [10]
17 | HIC2 (UniProt Q96JB3) | 0.039 | 0.028 | -0.005 | -0.093 | 0.131 | 0.009 | 0.123 | -0.005 | -0.033 | -0.035
18 | GCDH (UniProt Q92947) | -0.017 | -0.004 | 0.014 | 0.009 | -0.007 | 0 | 0.002 | 0.009 | 0.005 | 0.004
19 | GNAS (UniProt Q5JWF2) | 0.105 | -0.043 | -0.014 | -0.027 | -0.01 | 0.034 | -0.027 | 0.067 | -0.011 | -0.036
20 | GINS2 (UniProt Q9Y248) | 0.136 | -0.168 | 0.099 | 0.147 | 0.174 | 0.102 | 0.029 | 0.021 | 0.053 | -0.038
21 | GSK3A (UniProt P49840) | -0.025 | 0.009 | 0.197 | 0.021 | -0.094 | -0.023 | -0.003 | -0.039 | 0.014 | -0.053
22 | FIBP (UniProt O43427) | 0.046 | -0.009 | 0.001 | 0 | -0.009 | 0.03 | 0.089 | 0 | -0.071 | -0.009
23 | HEATR5B (UniProt Q9P2D3) | 0.013 | 0.005 | 0.03 | 0.022 | 0.219 (active) | 0.019 | -0.014 | -0.024 | 0 | 0.07
24 | ICMT (UniProt O60725) | -0.048 | -0.085 | -0.079 | 0.072 | -0.204 | 0 | -0.103 | 0.064 | 0.022 | -0.037
25 | GTF3A (UniProt Q92664) | 0.074 |  | 0.09 | 0.125 | -0.054 | -0.075 | 0.078 | -0.035 | -0.053 | -0.048
26 | HSPA2 (UniProt P54652) | -0.109 | 0.046 |  | -0.039 |  |  |  | 0.057 | -0.004 | 0.13
27 | FRA10AC1 isoform 3 (UniProt Q70Z53) | -0.068 |  | 0.04 | 0.041 | -0.096 | 0.104 | 0.001 | -0.001 | -0.002 | 0.052
28 | GID4 (UniProt Q8IVV7) | 0.028 | 0.003 | -0.07 |  | 0.058 | -0.181 | -0.271 (active) | -0.035 | -0.1 | -0.03
29 | GPD1 (UniProt P21695) | 0.011 | -0.046 | 0.021 |  | 0.653 (active) | 0.02 | -0.042 | -0.34 | 0.062 | 0.514
30 | HS1BP3 (UniProt Q53T59) | 0.023 | -0.045 | -0.109 | -0.046 | 0.052 | 0.132 | 0.021 |  | 0.047 | 0.111
31 | FMR1 (UniProt Q06787) | -0.023 | 0.036 | -0.066 | -0.163 |  |  | -0.094 | -0.068 |  | -0.203
